# Screens deposited in PubChem BioAssay by Sanford-Burnham Center for Chemical Genomics.
# An excerpt weighted towards active compounds, which were near 4% of everything screened.
# HIF-2a block: blocks HIF-2a reporter activity; 786-0 RCC cells HIF-2a reporter, luciferase luminescence, overnight; inhibition, % at 18.8 µM; 360,000 tested, 0.72% active; AID 624352;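 active = inhibition of the luminescence signal of 40% or more relative to plate controls, in a single-dose primary screen at 18.75 µM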
# CF NFkB block: cystic fibrosis NF-kB activation inhibition. 360,000 tested, 0.86% active. inhibition, % at 5 µM. KKLEB NF-kB-GFP reporter, PAF-induced, GFP fluorescence overnight;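 active = at least 50% inhibition at 5 µM, scaled per plate between neutral and stimulator controls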;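 also: PAF is a Pseudomonas aeruginosa culture filtrate used as stimulus; plate controls were PAF-stimulated DMSO wells for no effect and unstimulated DMSO wells for full effect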
# TWEAK-Fn14 inh: inhibitors of TWEAK-Fn14 interaction signaling; TWEAK-stimulated Fn14 reporter cells, luciferase luminescence, 8 h; AID 1159606; inhibition, % at 10 µM; 360,000 tested, 2% active; in the data active = inhibition above about 50%
# TROY NFkB inh: TROY signaling inhibition; Q293 LMP1-TROYcd NF-kB luciferase reporter, 4 h; inhibition, % at 10 µM; 360,000 tested, 0.98% active;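 active = compounds whose plate-normalised and pattern-corrected inhibition of the luciferase reporter signal at the single screening dose is 50% or more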
# KKLEB tox: counter-screen for CF NF-kB inhibitors: cytotoxicity. KKLEB CF airway cells viability, ATPlite luminescence, overnight; stronger effect = lower value; cells stimulated with P. aeruginosa culture filtrate. activity change (cytotoxicity), % at 5 µM. 360,000 tested, 0.36% active. AID 602141;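 active = corrected activity change at or below -50% at 5 µM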
# Peg3 promoter: Peg3 promoter activity inhibition | 360,000 tested, 1.7% active | AID 588405 | inhibition, % at 20 µM | HeLa PEG-Prom luciferase reporter, luminescence, overnight;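 active = inhibition of at least 50% at 20 µM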
# An asterisk follows results filed as active; / = no result shown.
SMILES,HIF-2a block,CF NFkB block,TWEAK-Fn14 inh,TROY NFkB inh,KKLEB tox,Peg3 promoter
O=S(=O)(Nc1cccc(-n2cnnn2)c1)c1ccccc1F,18,-8,1,-3,12,13
O=C(Cc1ccc(F)cc1)OCC(=O)N1CCN(S(=O)(=O)c2ccc(Cl)cc2)CC1,-2,1,7,4,2,3
Cc1ccc(F)cc1NC(=O)CSCc1nc2sc(C)c(C)c2c(=O)[nH]1,11,-5,19,3,11,14
CCCCC[C@H]1CN(Cc2ccccc2)C(=O)[C@@H]1CC(=O)NCc1ccccc1,19,-22,26,6,1,5
CC(O)C(=O)N/N=C/c1cccc2ccccc12 (stereo not drawn),-16,4,1,-8,1,-21
COc1ccc(-c2cc(C(=O)N3CCN(c4ccccc4)CC3)no2)cc1,-283,-11,50*,38,2,-324
CCOc1ccc(NS(=O)(=O)c2cc(C(=O)N3CCN(C(C)=O)CC3)ccc2Cl)cc1,13,18,89*,-1,5,9
COc1cccc(C(=O)COc2ccc(NC(=O)c3ccccc3)cc2)c1,-12,-1,-9,-22,-9,-19
CCOC(=O)c1ccc(NC(=O)c2nc[nH]c2C(=O)NCCNC(=O)c2[nH]cnc2C(=O)Nc2ccc(C(=O)OCC)cc2)cc1,-14,76*,6,3,-50*,91*
Cc1ccc(NC2=C/C(=N/S(=O)(=O)c3cccs3)c3ccccc3C2=O)cc1,-152,80*,94*,60*,-70*,-88
COc1ccc(OCCCN(C)Cc2ccccc2)cc1,6,4,76*,0,-20,9
COc1ccc(-c2csc(NC(=O)c3ccccc3NS(=O)(=O)c3ccc(F)c(F)c3)n2)cc1,35,55*,74*,69*,-51*,47
O=C(NCc1ccco1)C1CCN(C(=O)c2cc3sccc3n2Cc2ccc(F)cc2)CC1,-7,5,19,1,-4,5
Cc1cc(C(=O)COC(=O)c2cccc(NS(C)(=O)=O)c2)c(C)n1CC1CCCO1 (stereo not drawn),8,15,92*,76*,-17,39
O=S(=O)(Nc1ccc2c(c1)OCO2)c1cccc(Br)c1,1,18,1,-2,-7,-4
O=C(NCCc1ccccc1)C1CCCN1C(=O)Nc1ccc(Cl)cc1 (stereo not drawn),13,-10,13,-7,11,8
CCOc1ccc(CN(C)C(=O)c2ccc(S(=O)(=O)N(C)c3ccccc3OC)cc2)cc1,-3,-20,17,23,2,25
COc1ccc(NC(=O)Nc2nc(C(N)Cc3ccc(C(F)(F)F)cc3)cs2)cc1 (stereo not drawn),2,28,24,2,-17,98*
Cc1sc(NC(=O)c2ccco2)nc1-c1ccccc1,-160,19,34,11,-10,-233
COc1cccc(C(O)c2nc(-c3cnn(C)c3)cs2)c1 (stereo not drawn),9,-11,-5,-2,10,9
COc1ccc2c(c1OC)C(=O)N1c3ccccc3C(=O)N(c3ccc(F)cc3)C21 (stereo not drawn),-5,32,12,10,-4,46
N#C/C(=C/c1ccc(Sc2nc3ccccc3[nH]2)o1)c1cccc(F)c1,-8,7,10,55*,-21,36
C=CCOc1ccccc1CNc1ccccc1C,-23,-5,69*,18,-1,-11
CC(NC(=O)c1ccc([N+](=O)[O-])cc1Cl)C1CC2CCC1C2 (stereo not drawn),-67,16,-7,-19,3,-31
CSc1ccccc1NC(=O)CSc1nnc(Cc2ccccc2)o1,14,2,1,16,1,0
SMILES,HIF-2a block,CF NFkB block,TWEAK-Fn14 inh,TROY NFkB inh,KKLEB tox,Peg3 promoter
C(=C\c1nc(N2CCCC2)c2ccccc2n1)/c1ccccc1,-78,-87,-28,-38,-5,103*
NC(N)=Nc1ccc(C=C2C=Cc3ccccc32)cc1,-128,0,8,-29,1,104*
O=C(Nc1cc(Cl)ccc1Oc1ccccc1)c1cnccn1,16,-3,88*,/,-15,6
Cc1c(C#N)c(NC(=O)CCl)n(Cc2ccc(F)cc2)c1C,26,73*,23,13,-58*,58*
Cc1cc(C(=O)N/N=C/c2c(C)nn(-c3ccccc3)c2Cl)n[nH]1,-124,0,-19,-11,3,-76
O=[N+]([O-])c1ccc(O)c(/C=N/Nc2ccc(Cl)nn2)c1,-42,62*,-68,-23,-81*,-9
O=C(N[C@@H]1C/C=C\C[C@H](CC(=O)N(CCO)Cc2ccccc2)C(=O)N[C@@H](Cc2ccccc2)COC1=O)OCC1c2ccccc2-c2ccccc21,-2,5,0,7,-4,68*
S=C(Nc1ccccc1)N1CCN(C2CCCCC2)CC1,-4,13,32,60*,-6,-3
Cc1cc(C)nc(NC(=O)CN2C(=O)c3ccccc3S2(=O)=O)n1,10,1,-9,16,-1,3
CCOc1ccc(Nc2nc(N)c3ccccc3n2)cc1,47*,-8,92*,61*,-56*,58*
O=c1[nH][nH]c2c1C(c1ccc(F)cc1)OC(CCc1ccccc1)C2 (stereo not drawn),9,/,-6,4,/,/
Cc1ccccc1NS(=O)(=O)c1cc(C(=O)Nc2cccc([N+](=O)[O-])c2)ccc1C,10,-7,67*,59*,-12,35
N#CC1(NC(=O)CSc2n[nH]c(-c3ccccc3)n2)CCCCC1,-6,-4,7,-16,8,4
CCC(C)c1ccc(NC(=S)NCc2ccccc2OC)cc1 (stereo not drawn),-19,1,-8,12,3,27
COc1cc2nc(Nc3ccc(C)c(Cl)c3)nc(N)c2cc1OC,-19,-1,102*,33,-51*,114*
O=[N+]([O-])c1ccccc1CSc1ccccn1,-35,-13,-25,-2,5,-13
CC1CCC2(CC1)NC(=O)N(CC(=O)Nc1ccc3c(c1)OCCO3)C2=O (stereo not drawn),-122,-6,-7,-52,3,-94
COCCn1c(-c2ccc(OC)cc2)cnc1SCC(=O)Nc1cc(C)on1,11,2,7,22,-2,8
CCOC(=O)c1cnc2c(C(F)(F)F)cccc2c1NCCCN1CCOCC1,9,-35,-22,-10,-11,5
O=C(Nc1ccc(-c2nc3ccccc3[nH]2)cc1)c1ccccc1NS(=O)(=O)c1ccc(F)cc1,-48,-17,8,58*,-20,-18
COC(=O)Cc1ccc(NC(=S)N2CCN(c3cc(Cl)ccc3C)CC2)cc1,6,8,56*,36,-7,-2
CN(C(=O)CSc1nc2ccccc2n1C)C1CCS(=O)(=O)C1 (stereo not drawn),-4,6,-4,-5,-11,68*
CCN(CC)Cc1ccc(NC(=O)c2sc3cc(Cl)ccc3c2Cl)cc1,-118,2,-78,-4,-3,105*
O=C1NC(Cc2ccc(O)cc2)c2nc3ccc(Cl)cc3c(=O)n2-c2cc3ccccc3cc21 (stereo not drawn),-39,23,50,37,-17,61*
